Bioassay records (PubChem BioAssay)
This is a sample that favours compounds with a hit; in the whole collection about 3.6% have one here.
ERb coact inh: blocks coactivator binding to human estrogen receptor beta; hit rate 1.3% among 86,000; Q92731; inhibition, % at 25.6 µM; TR-FRET ER-beta LBD / SRC1-Cy5 peptide binding; receptor agonist-loaded with 1 µM estradiol;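 active = compounds whose percent inhibition of the receptor-coactivator binding signal exceeds about 50% in the single-dose screen, limit read from the data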
NFkB transloc inh: blocks IL-1B driven NFkB nuclear translocation in HUVEC cells; HUVEC IL-1B NFkB p65 nuclear translocation imaging; inhibition, % at 2 µM; hit rate 0.43% among 94,000; AID 796;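 active = inhibition above about 30% together with a positive call from visual inspection of the well image, limit read from the data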;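 note: nuclear over cytoplasmic p65 intensity ratio measured by imaging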
ERa SRC1 pot: enhances coactivator binding to human estrogen receptor alpha; P03372; TR-FRET ERalpha-LBD/SRC-Cy5 coactivator binding, 2 h; 100 = basal binding, no effect; coactivator binding (% of control), % at 25.6 µM; hit rate 1.3% among 86,000; AID 639; in the data active = activity above about 200%;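 note: binding measured in presence of low estradiol as agonist stimulus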
NFkB transloc pot: enhances IL-1B driven NFkB nuclear translocation | HUVEC IL-1B NFkB p65 nuclear translocation imaging | activation, % at 2 µM | hit rate 0.3% among 94,000 | AID 819;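 active = activation above 40%, about the mean plus 3 SD, also judged a hit on visual image review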;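 note: percent activation is computed from the nuclear over cytoplasmic p65 intensity ratio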
ERa coact inh: blocks coactivator binding to human estrogen receptor alpha; P03372; hit rate 1.7% among 86,000; TR-FRET ER-alpha LBD / SRC-1 peptide, estradiol-bound; inhibition, % at 25.6 µM; in the data active = inhibition above about 50%
IL1B cytotox: toxic to HUVEC cells under IL-1B stimulation; cell count reduction, % at 2 µM; AID 845; hit rate 0.41% among 94,000; HUVEC cell count loss, Hoechst imaging, IL-1B stimulated;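 active = cell count reduction more than 3 SD above the screen-wide mean, cut at about 70% in these data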
Hits are given with their value; . = inactive; ? = inconclusive; / = no result shown; [ ] = dose if it differs, or a comment.

SMILES	ERb coact inh	NFkB transloc inh	ERa SRC1 pot	NFkB transloc pot	ERa coact inh	IL1B cytotox
O=C(Nc1nc(-c2ccc(S(=O)(=O)N3CCCCCC3)cc2)cs1)c1ccccc1	.	.	696[fluorescence artefact?]	.	.	.
CC(C)c1ccccc1NC(=O)c1cnccn1	.	.	.	.	.	.
CCOC(=O)c1cnc(-n2cc(C)cn2)nc1NCc1ccc2c(c1)OCO2	.	.	.	?	65[fluorescence artefact?]	.
Cc1ccc(Nc2nnns2)cc1	.	38.2	.	.	.	.
Cc1ccc(-c2nc3ncccc3o2)cc1NC(=O)c1sc2ccccc2c1Cl	/	.	/	.	/	.
CCCCn1c(SCC(=O)c2ccccc2)nc2c1c(=O)[nH]c(=O)n2C	.	.	.	.	.	.
CCNC(=O)CC1C(=O)N(c2ccc(F)cc2)C(=O)N1Cc1ccc(OC)cc1 (stereo unspecified)	.	.	.	.	54.7[fluorescence artefact?]	.
COc1ccc(C)c2sc(NC(=O)C3=COCCO3)nc12	.	.	.	.	93[fluorescence artefact?]	.
COc1ccccc1CNC(=O)c1ccccc1OC	.	.	.	.	.	.
COc1cc(NC(=O)c2cc3c(C)nc4ccccc4c3o2)cc(OC)c1OC	.	.	.	.	.	.
CCN(CC(=O)Nc1ccccc1C(=O)OC)S(=O)(=O)c1ccccc1	.	.	.	.	.	.
CCCN1CCN(CCCNC(=O)c2cc3c(=O)n(C)c4ccccc4c3n2C)CC1	.	89.5	.	.	.	.
Cc1cc(C)n2nc(C(=O)Nc3ccc4c(c3)OCO4)nc2n1	.	.	.	.	59[fluorescence artefact?]	.
O=C(NCc1ccco1)C1(S(=O)(=O)c2ccc(Cl)cc2)CC1	59	.	.	.	.	.
COCc1cc(=O)n2[nH]c(-c3ccsc3-n3c(C)ccc3C)cc2n1	.	.	.	.	.	.
CCOC(=O)CC(=O)CSc1nc(N)c(C#N)c(-c2ccc(Cl)cc2)c1C#N	.	.	219.7[fluorescence artefact?]	.	.	.
Cc1cnc(C(=O)OCC(=O)c2csc(N3CCCCC3)n2)cn1	57	.	.	.	54[fluorescence artefact?]	.
Cc1cccc(NC(=O)C2CCCN(S(=O)(=O)c3cccc4nsnc34)C2)c1 (stereo unspecified)	51.0[fluorescence artefact?]	.	230.0[fluorescence artefact?]	.	.	.
CC1(C)C(=O)Nc2ccccc2N1C(=O)COc1ccc(S(=O)(=O)N2CCOCC2)cc1Cl	88[fluorescence artefact?]	.	.	.	85[fluorescence artefact?]	.
COc1ccccc1-c1nnc(SC/C(O)=C(\C#N)c2nc3ccccc3[nH]2)n1C1CCCCC1	.	/	.	/	.	/
COc1cccc(-n2nc(-c3ccnn3-c3ccc(F)cc3)c(=O)n(C)c2=O)c1	74	.	.	.	.	.
Cc1ccc2cc(CNC(C)C)c(=O)[nH]c2c1	.	.	.	.	.	.
O=C1c2ccccc2C(Nc2ccc(Cl)cn2)N1c1cccnc1 (stereo unspecified)	.	.	.	.	.	.
CCC(=O)Nc1ccc(-c2nn3c(C)nnc3s2)cc1C	.	.	.	.	.	.
O=c1cc(CSc2nc3cc(Cl)ccc3o2)nc2sccn12	.	.	.	.	.	.
SMILES	ERb coact inh	NFkB transloc inh	ERa SRC1 pot	NFkB transloc pot	ERa coact inh	IL1B cytotox
CCc1c(C)nc(/N=C(/NC(=O)c2ccccc2)Nc2ccccc2OC)[nH]c1=O	.	55	.	.	.	.
Cc1ccc(C(=O)Nc2nc3ccccc3n2CCN2CCCC2)cc1	.	.	284[fluorescence artefact?]	.	.	.
Cn1c2ccccc2c2nnc(SCN3C(=O)c4ccccc4C3=O)nc21	.	/	.	/	.	/
c1ccc2c(CNCCN3CCOCC3)cccc2c1	.	.	.	.	.	.
COc1ccc(C(=O)Nc2oc(-c3ccccc3)c(-c3ccccc3)c2C#N)cc1	.	.	.	.	.	.
Cc1ccc(-c2nc3cc(NC(=O)C(C)C)ccc3o2)cc1	.	.	.	.	.	.
CCOC(=O)CN1CC23C=CC(O2)C(C(=O)Nc2cc(OC)ccc2OC)C3C1=O (stereo unspecified)	69	/	.	/	72[fluorescence artefact?]	/
COc1cccc(-c2nc(C(N)=O)c3[nH]c(=O)n(-c4cccc(Cl)c4)c3n2)c1OC	.	/	.	/	.	/
COc1ccccc1CNC(=O)c1c(O)c2cc(OC)c(OC)cc2[nH]c1=O	.	.	.	.	57[fluorescence artefact?]	.
O=C(NCCO)c1ccc2[nH]c3c(c2c1)CCCC3	.	.	.	.	.	.
